Assay results from PubChem BioAssay (NCI).
About 83,000 compounds went through this panel and 20% of them were active in at least one assay; those are over-represented in the sample as a whole.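 Results are percent growth after 48 hours of single-concentration exposure. 100 means growth as in untreated cells, lower positive values show inhibition; negative values down to -100 show cell death.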 A number with no mark means an inactive call. Calls of active or inactive are those of the source. How the source made its calls: active means growth percent below 10; inactive means the rest.

Legend:
Experiment in all cases: NCI-60 one-dose screen, 48 h (100 = growth as untreated, 0 = no growth, -100 = all killed)
Conditions in all cases: 10 µM unless noted
NCI-H23 lung = system: NCI-H23 lung
NCI-H226 lung = system: NCI-H226 lung
NCI-H322M lung = system: NCI-H322M lung
HOP-62 NSCLC = system: HOP-62 NSCLC
NCI-H460 lung = system: NCI-H460 lung
HOP-92 NSCLC = system: HOP-92 NSCLC
NCI-H522 lung = system: NCI-H522 lung
A549/ATCC NSCLC = system: A549/ATCC NSCLC
786-0 renal = system: 786-0 renal
COLO 205 colon = system: COLO 205 colon
DU-145 prostate = system: DU-145 prostate
K-562 leukemia = system: K-562 leukemia
MALME-3M melanoma = system: MALME-3M melanoma
MDA-MB-231 breast = system: MDA-MB-231 breast
RXF 393 renal = system: RXF 393 renal
SF-268 CNS = system: SF-268 CNS
SF-295 CNS = system: SF-295 CNS
SF-539 CNS = system: SF-539 CNS
M14 melanoma = system: M14 melanoma

| Structure (SMILES) | growth (NCI-H23 lung) | growth (NCI-H226 lung) | growth (NCI-H322M lung) | growth (HOP-62 NSCLC) | growth (NCI-H460 lung) | growth (HOP-92 NSCLC) | growth (NCI-H522 lung) | growth (A549/ATCC NSCLC) | growth (786-0 renal) | growth (COLO 205 colon) | growth (DU-145 prostate) | growth (K-562 leukemia) | growth (MALME-3M melanoma) | growth (MDA-MB-231 breast) | growth (RXF 393 renal) | growth (SF-268 CNS) | growth (SF-295 CNS) | growth (SF-539 CNS) | growth (M14 melanoma) |
| --- | --- | --- | --- | --- | --- | --- | --- | --- | --- | --- | --- | --- | --- | --- | --- | --- | --- | --- | --- |
| CC(=O)/C=C/c1cc2cc(Cl)ccc2[nH]c1=O | 87.5% | 85.1% | 90.5% | 68% | 78.5% | 94.5% | 75.2% | 85.2% | 74.5% | 98.8% | 69.8% | 50.5% | 97.2% | 84% | 79.1% | 81.2% | 96.9% | 85.4% | 91.2% |
| CC(C)N(Cc1ccc(CN(C(=O)CCl)C(C)C)cc1)C(=O)CCl | 19.8% | -2.93% (active) | 94.6% | -27.7% (active) | 35.8% | -65.4% (active) | -75.6% (active) | 57.4% | -85.1% (active) | -54.3% (active) | 12% | 14% | -63.2% (active) | -2.71% (active) | 45.6% | -50.7% (active) | 28.2% | -84% (active) | 1.15% (active) |
| O=[N+]([O-])c1c(S(=O)(=O)O)cc2cc(S(=O)(=O)O)ccc2c1[N+](=O)[O-] | 90.6% | 108% | 92.6% | 109% | 105% | 103% | 86.1% | 98.9% | 103% | 117% | 107% | 95.7% | 91% | 99.7% | 109% | 99.5% | 105% | 98.4% | 99.8% |
| O=S(=O)(NCCCNc1cc(-c2cn(-c3ccccc3)nc2-c2cccc(O)c2)ccn1)c1cccc(F)c1 | 58.6% | 46.4% | 57.9% | 66.7% | 35.6% | 26% | 44.4% | 37% | 13.1% | -55.9% (active) | 59.4% | 1.85% (active) | 37.9% | 7.26% (active) | 40.1% | 60.7% | 9.83% (active) | 45.1% | 42.3% |
| O=C(C[N+](=O)[O-])c1ccc(Cl)cc1 | 104% | 110% | 112% | 104% | 111% | 101% | 109% | 106% | 98.5% | 116% | 111% | 103% | 114% | 110% | 115% | 108% | 111% | 104% | 101% |
| Nc1ccccc1C#C/C=C\C#Cc1cccc(O)c1 | 97.3% | 95.4% | 93.6% | 40.2% | 34.7% | -30.1% (active) | 52.9% | 64.5% | 61.5% | 81.2% | 73.1% | 30.9% | 51.6% | 39.7% | 59% | 65.3% | 40.2% | 42.9% | 31.5% |
| O=C(Cc1n[nH]c(=O)c2ccccc12)OCc1c(Cl)cccc1Cl | 103% | 77.5% | 107% | 69.1% | 26.3% | 88.2% | 98.9% | 96.4% | 81.6% | 112% | 130% | 46.4% | 100% | 72.9% | 52.5% | 60.9% | 55.1% | 94.9% | 97.4% |
| O=C1CCCCN1CCCCC#Cc1ccccc1C#Cc1ccc([N+](=O)[O-])cc1 | 59% | 57.1% | 71% | 64.9% | 11.5% | 39.6% | 56.3% | 50.1% | 60.6% | 45.8% | 71.1% | 33.9% | 55.7% | 59.3% | 23.5% | 40.3% | 75.9% | 37.6% | 59.5% |
| CSc1ccccc1C#C/C=C\C#Cc1ccccc1N1CCCC1=O | 53.4% | 62.5% | 91.5% | 60.2% | 24.7% | 40.7% | 70.5% | 63.2% | 71.1% | 65.2% | 85.7% | 14.7% | 50% | 51% | 52.9% | 56.6% | 65.3% | 55.1% | 64.5% |
| O=C(CNC(=O)c1cccc2ccccc12)Nc1ccccc1Oc1ccccc1 | 20.9% | 49.2% | 41.8% | 24.6% | -2.87% (active) | -1.24% (active) | -10.5% (active) | 9.48% (active) | 16.3% | -8.22% (active) | 3.85% (active) | 7.84% (active) | 71.8% | 15% | 31.1% | 18.1% | 13.6% | 1.63% (active) | 17.2% |
| Cc1sc2nc(CSc3nnc(-c4ccco4)o3)[nH]c(=O)c2c1C | 121% | 102% | 131% | 115% | 108% | 106% | 104% | 101% | 111% | 109% | 114% | 75.6% | 128% | 106% | 98.3% | 106% | 107% | 122% | 122% |
| O=S(=O)(NCCCNc1cc(-c2cn(-c3ccccc3)nc2-c2cccc(O)c2)ccn1)c1ccc(Cl)cc1 | 33.1% | 24.8% | 25.2% | 29.1% | 10.9% | -6.58% (active) | 20.2% | 18.8% | -11.8% (active) | -68.5% (active) | 39.9% | -8.45% (active) | -19.3% (active) | -17.3% (active) | 14.9% | 30.6% | -47.9% (active) | 21.6% | 8.6% (active) |
| COc1cc(-c2csc(NC(=O)Nc3ccc(Cl)cc3Cl)n2)cc(OC)c1OC | 42.7% | 43.8% | 30.8% | 38.7% | 10.3% | 44% | 21.4% | 25.5% | 33% | 36.5% | 46.6% | 15.8% | 45% | 54.7% | 49.9% | 33.6% | 19.2% | 29.4% | 34.9% |
| CC(CCc1ccccc1)NC(=O)c1n[nH]c(=O)c2ccccc12 (centres undefined) | 116% | 103% | 89.7% | 92.1% | 110% | 61.2% | 82.4% | 95.8% | 107% | 115% | 110% | 77.3% | 116% | 101% | 144% | 112% | 107% | 98.6% | 104% |
| CN(C)C/C=C/C(=O)Nc1cc2c(Nc3cccc(Cl)c3F)ncnc2cc1OCCOC(F)F | 60.9% | 40.3% | 7.68% (active) | 39.3% | 67.4% | -29% (active) | -19.2% (active) | 25.2% | 18.5% | 56.7% | 31.3% | 18.1% | 38.5% | 17.6% | 6.09% (active) | 41.9% | 55.2% | 36.7% | 67.5% |
| COc1ccc(/C(=N/O)c2cc(OC)c(OC)c(OC)c2)c(OC)c1N | 51.9% | 80.7% | 48.4% | 33.7% | 14.5% | 53.2% | 0.281% (active) | 45.6% | 30.6% | 20.2% | 39% | 14.7% | 53.1% | 55.3% | 23.2% | 49.1% | 6.4% (active) | 3.96% (active) | 21% |
